The text below walks through data of PubChem BioAssay AID1259415 (National Center for Advancing Translational Sciences (NCATS), 2018).

Hit rate of the full screen: of about 410,000 compounds, about 18,000 (4.4%) were called active. Another 7% or so got no clear call; they are omitted. The sample as a whole holds a higher share of actives than the screen did. A number with no mark means an inactive call. Cut-off read from the data, not from the text of the source: active = activity change below about -60%; inconclusive = no clear call, values can overlap the other calls; inactive = above about -39%.
% is set by controls: 0 for no effect and ±100 for the full control effect.

A short description of this experiment: qHTS Assay for inhibitors of the human cytomegalovirus (HCMV). To be noted: HFF cells, HCMV-luciferase reporter, 72 h; at 57.5 µM; active compounds read low. The text has this:
NCGC Assay Overview: Infection with human cytomegalovirus (HCMV) continues to pose significant threats for pregnant women and immunocompromised hosts. HCMV causes serious morbidity and mortality in transplant recipients, and congenital HCMV is the leading infectious cause of mental retardation and deafness in children. In the 1990s, the annual costs associated with the disease burden of congenital CMV were estimated at around $2 billion. A HCMV vaccine is not available yet and HCMV therapies result in intolerable side effects and emergence of drug resistant viruses. […] Towards this goal we have developed and characterized a luciferase HCMV reporter that was initially used in 96 well plates and then optimized to 1536-well plates for utilization in screening of the MLSMR collection, the NGCG diversity collection and the NCGC Pharmaceutical Collection of approved and investigational drugs.
NCGC Assay Protocol Summary:
This is a cell-based assay for HCMV inhibition in HFFs cells. The screening used 2 compound doses and the HCMV-luciferase at MOI of 1 PFU/cell. Cells were treated and infected with HCMV. At 72 h post infection cell lysates were collected and luciferase activity was determined using the Glomax-Multi + Detection System (Promega, Madison, WI). Data were normalized to the controls for basal activity (buffer only) and known HCMV inhibitors Salinmoycin.
1536-well assay protocol for the assay:
(1) Add 3 ul CMV/HFF cell culture. 1000 cells/well in DMEM nirmal media.
(2) Incubate 16 hr at 37C.
(3) Add 23 nl control compound, 10uM of Salinomycin.
(4) Add 23 nl compounds in DMSO solution.
(5) Add 3 ul CMV suspension. Final 1 puf/ul, Virus stock 2000pfu/ul
(6) Incubate 72 hrs at 37C.
(7) Add 4 ul OneGlo Luc Reagent.
(8) Incubate 5 min at room temperature.
On the technique in general: In qHTS, concentration-response curves come from the screen itself.
On to `CC12CCC(=O)N1C(C(=O)NCCN1C(=O)S/C(=C\c3ccccc3F)C1=O)CS2` (configuration not stated), for which the activity change, negative = inhibition was -21.8%.

In the case of `O=C(Cc1ccc(NC(=O)C2CCCN(C(=O)C3CCCCC3)C2)cc1)Nc1cccc(C(=O)N2CCCCC2)c1` (configuration not stated), the activity change, negative = inhibition was 1.06%. The result for `CC(C)OC(=O)CN1CCN(c2ccc(Cl)cc2)CC1` reads -25.8%. Under `CS(=O)(=O)N(CC(=O)NCc1ccco1)c1ccc2c(c1)OCO2` stands -9.98%. In the case of `CCN1CCC(N(Cc2ccc(F)cc2)C(=O)Nc2cc(C)ccc2C)CC1`, the activity change, negative = inhibition is -23.7%. The result for `N#Cc1cccc(NC(=O)COC(=O)c2ccccc2C(=O)c2ccc(Cl)c([N+](=O)[O-])c2)c1` reads -99.2% (active). The result for `CN(NC(=O)c1ccccc1F)c1nc(C(F)(F)F)nc2ccccc12` reads -62.6% (active); that for `COc1ccc(C(=O)NCC(c2ccc(N(C)C)cc2)N2CCc3ccccc32)c(OC)c1` (configuration not stated), -18.8%. Under `CC(C)CN(CC(C)C)C(=O)CN1c2cccc3cccc(c23)S1(=O)=O` stands 51.7%; under `Cc1ccc(SCC(=O)Nc2ccc3oc(-c4ccccc4C)nc3c2)cc1`, 73.5%; under `CCOc1ccc(-c2cc(C(=O)N/N=C/c3ccc(O)cc3)c3ccccc3n2)cc1`, -83% (active).

Take `Cn1c(=O)c2[nH]c(NCC3CCCO3)nc2n(-c2ccccc2)c1=O` (configuration not stated): the activity change, negative = inhibition was -3.27%. Under `Cc1ccc(-c2nn(C(C)(C)C)c3ncnc(N)c23)cc1` stands -69.5% (active); under `CCCCn1c(=N)c(S(=O)(=O)c2ccccc2)cc2c(=O)n3cccc(C)c3nc21`, 12.5%. Under `CC(C)NC(=O)Nc1cccc2c1O[C@@H](CN(C)S(=O)(=O)c1ccc(F)cc1)[C@@H](C)CN([C@H](C)CO)C2=O` stands 7.5%; under `O=C(CSCc1c(Cl)cccc1Cl)NN1C(=O)c2ccccc2C1=O`, 12.2%. Turning to `O=C(NCCc1ccc(C(F)(F)F)cc1)c1ccc2c(c1)OCO2`, the activity change, negative = inhibition was -38.1%. Under `Fc1ccc2nc(-c3ccccc3)nc(SCc3nnc(-c4ccccc4)o3)c2c1` stands 1.64%; under `CC(=O)N1Cc2cc(C(=O)NCc3cccc(F)c3)nc(-c3cccc(C4=CCCCC4)c3)c2[C@H]1CCO`, 3.64%; under `COc1cc(OC)c(NC(=O)N2CC3CCCN3c3ccccc32)cc1Cl` (configuration not stated), -10.2%. With `CC1(C)CN(CCc2ccccc2)C(=O)[C@H]1CC(=O)Nc1ccc(Br)cc1`, the activity change, negative = inhibition is 8.25%. The result for `O=C(CCC(=O)N1CC2CCCN2c2ccccc21)NCc1ccccc1Cl` (configuration not stated) reads -6.89%; that for `Cc1cccc(Nc2cc(C)nc(-n3nc(C)cc3C)n2)c1`, -83.8% (active).

Consider `Cc1nc(SCC(=O)N2CCN(c3ccccc3)CC2)[nH]c(=O)c1C`, for which the activity change, negative = inhibition was 17.7%. The result for `NC(=O)C1CCN(C(=O)CC2C(=O)NCCN2Cc2cccc(Oc3ccccc3)c2)CC1` (configuration not stated) reads -38.9%; that for `CCCNC(=O)c1nnc2n1CCN(C(=O)c1ccccc1OC)C2`, -9.02%; that for `Cc1ccc(-c2nc(SCc3ccc(Br)cc3)n3[nH]c(=O)cc3n2)cc1`, 81.8%.

In the case of `COc1ccc(-c2nc(Cn3c(=O)cc(C)c4c(C)nn(-c5ccccc5)c43)c(C)o2)c(OC)c1`, the activity change, negative = inhibition is -2.37%. Under `COc1ccc(-c2nc(SCC(=O)N3CCCCC3C)n[nH]2)cc1` (configuration not stated) stands 1.78%; under `COc1ccccc1NC(=O)c1cc(C2CC2)nc2c1c(C)nn2-c1ccc(C)cc1`, 16.5%. Under `c1ccc2c(c1)C(=NC1CCCCC1)NC2=NC1CCCCC1` stands -38.8%; under `C=CCN(CC=C)S(=O)(=O)c1ccc(C(=O)Nc2sc3c(c2C(N)=O)CCCCC3)cc1`, -93.4% (active); under `Cc1ccc2c(O)c(Cc3ccccc3)c(=O)[nH]c2n1`, 22%. Under `COC(=O)C1CCN(C(=O)NC2CC(=O)N(c3ccc4c(c3)OCCO4)C2)CC1` (configuration not stated) stands -8.55%; under `COc1ccccc1NC(=O)c1oc2ccccc2c1NC(=O)COc1ccccc1OC`, 2.62%; under `O=C(CCl)Nc1cccc(CP(=O)(c2ccccc2)c2ccccc2)c1`, -108% (active). As to `COc1ccc(C)cc1NC(=O)CSc1nnc2ccc(-c3ccccn3)nn12`, the activity change, negative = inhibition is -16.1%.

For the compound `CCCCN(C(=O)C1=NN(c2cc(C)ccc2C)C(=O)CC1)c1c(N)n(CCC)c(=O)[nH]c1=O`, the activity change, negative = inhibition is 8.37%. Under `CCCCN1CC(c2nc3ccccc3n2CCCCOc2ccc(C)cc2C)CC1=O` (configuration not stated) stands -105% (active); under `Cc1cccc(NC(=O)CN(c2ccc(C(C)C)cc2)S(=O)(=O)c2c(C)nn(C)c2C)c1C`, -17.9%. Consider `CCc1cccc(NC(=O)COC(=O)C2CCN(c3ccc(C(F)(F)F)cn3)CC2)c1`, for which the activity change, negative = inhibition was -14.3%. As for `CCOC(=O)C1C(=O)NCC1c1ccccc1` (configuration not stated), the activity change, negative = inhibition was 25.9%.
